Source: PubChem BioAssay (National Center for Advancing Translational Sciences (NCATS))
ELG1 DNA repair: qHTS screen for small molecules that inhibit ELG1-dependent DNA repair in human embryonic kidney (HEK293T) cells expressing luciferase-tagged ELG1. HEK293T ELG1-luciferase reporter, luminescence, 16 h; DNA damage induced by 5-fluorouridine. Potency, µM (top dose mostly 46.1 µM), for the others: top-dose activity change, negative = inhibition, most hits filed as inhibitors. 330,000 tested, 2.3% active; also: potency is read from the fitted curve at half-maximal effect; nearly all actives have a fitted effect of over 55% in size
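Quantitative HTS, concentration-response format. 2,000 cells/well co-treated with 5-fluorouridine and compound, 16 hr in 5% CO2 at 37 °C; ONE-Glo luminescence read after 30 min.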
IL-1B inflam inh: qHTS for Inhibitors of Inflammasome Signaling: IL-1-beta AlphaLISA Primary Screen | AID 743279, 2014 | THP-1 LPS/ATP IL-1B secretion, AlphaLISA, 16 h; stronger effect = lower value | activity change, % at 57.5 µM | 360,000 tested, 4.7% active; in the data active = activity change below about -50%; inconclusive = mostly about -30% to -49%
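THP-1 cells pretreated 1 hr with compounds (up to 57.5 uM final), then stimulated with LPS (250 ng/mL final) plus ATP (1.25 mM final); secreted IL-1B measured by AlphaLISA after 16 hr, decreased signal indicating inhibition.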
TDP1 block: qHTS Assay for Inhibitors of Tyrosyl-DNA Phosphodiesterase (TDP1) | Tyrosyl-DNA phosphodiesterase 1 (Homo sapiens), Q9NUW8 | recombinant TDP1, AlphaScreen DNA substrate cleavage | Potency, µM (top dose mostly 130 µM), inactives show at the top dose activity change, negative = inhibition, most hits filed as inhibitors | 350,000 tested, 0.28% active | AID 485290, 2010; also: potency is read from the fitted curve at half-maximal effect; nearly all actives have a fitted effect of over 40% in size
Target sequence (Q9NUW8 whole entry, looked up): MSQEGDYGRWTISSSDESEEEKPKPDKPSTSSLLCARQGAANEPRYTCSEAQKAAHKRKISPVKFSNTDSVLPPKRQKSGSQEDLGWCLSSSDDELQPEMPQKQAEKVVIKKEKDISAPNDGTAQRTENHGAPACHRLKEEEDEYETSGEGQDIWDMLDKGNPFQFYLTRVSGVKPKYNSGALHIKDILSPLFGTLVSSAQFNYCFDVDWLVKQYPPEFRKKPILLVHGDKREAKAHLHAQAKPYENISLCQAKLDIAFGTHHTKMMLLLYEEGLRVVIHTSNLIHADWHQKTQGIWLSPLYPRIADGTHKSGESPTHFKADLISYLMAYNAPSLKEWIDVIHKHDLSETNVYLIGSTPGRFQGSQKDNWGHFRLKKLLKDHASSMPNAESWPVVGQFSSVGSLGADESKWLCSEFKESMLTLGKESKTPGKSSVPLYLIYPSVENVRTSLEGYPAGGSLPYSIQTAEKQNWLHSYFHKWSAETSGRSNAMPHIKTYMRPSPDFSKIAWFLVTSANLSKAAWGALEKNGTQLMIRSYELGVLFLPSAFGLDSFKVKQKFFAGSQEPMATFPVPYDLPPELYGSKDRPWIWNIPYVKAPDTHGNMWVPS
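AlphaScreen read-out: signal falls as enzyme removes the 3' tyrosine-FITC from a 5'-biotinylated DNA oligo (15 nM, 5 min, RT). Enzyme was E. coli-made recombinant Tdp1 at 1 nM, exposed to compound for 15 min beforehand; beads 10 ug/ml, 10 min.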
DT40 TDP1 no CPT: qHTS for Inhibitors of human tyrosyl-DNA phosphodiesterase 1 (TDP1): qHTS in cells in absence of CPT; DT40 Tdp1-/- hTDP1 cells, no CPT, ATP luminescence, 48 h; Potency, µM (doses to about 46.2 µM), inactives show at the top dose activity change, negative = growth inhibition, hits mostly inhibitors; 420,000 tested, 15% active; AID 686978, 2013; also: potency is read from the fitted curve at half-maximal effect; nearly all actives have a fitted effect of over 55% in size
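Growth of hTDP1-complemented DT40 Tdp1-knockout cells is measured by ATP luminescence after at least 48 hr compound exposure at 37 °C, with DMSO substituting for the 20 nM CPT used in the parallel screen.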
Giardia killer: Small Molecules that selectively kill Giardia lamblia: qHTS | Giardia lamblia trophozoite viability | activity change, % at 7.66 µM, hits read low | 340,000 tested, 0.15% active; in the data active = activity change below about -80%; inconclusive = between about -30% and that limit;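 also: parasites exposed to compound for two days anaerobically before the ATP read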
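Luminescence from cellular ATP indicates surviving trophozoites (100 cells/well) following 48 hrs anaerobic compound treatment at 37 deg C; signal develops 15-30 min at room temperature.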
TDP1 cell CPT: qHTS for Inhibitors of human tyrosyl-DNA phosphodiesterase 1 (TDP1): qHTS in cells in presence of CPT | 420,000 tested, 12% active | AID 686979, 2013 | chicken DT40 Tdp1-/-;hTDP1 cells + 20 nM CPT, ATP luminescence, 48 h | Potency, µM (doses to about 46.2 µM), without a hit: top-dose activity change, negative = growth inhibition, usual class: inhibitors; also: potency is read from the fitted curve at half-maximal effect; nearly all actives have a fitted effect of over 55% in size
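Chicken DT40 Tdp1-/- cells stably complemented with human TDP1 were seeded at 400 cells/well in medium containing 20 nM camptothecin, exposed to pin-transferred compounds, and grown at 37 °C for at least 48 hr. Viability was read as ATP luminescence.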
* hit, by the source's call; [ ] = dose if it differs, or a comment. A selection: hits, their analogues and other compounds. The true share with any hit is near 19%. Unless noted, calls follow the shape of the dose curve; as a rule, active = well fitted curve in the direction sought with a large enough effect; inconclusive = small, poorly fitted or top-dose-only effect, or another doubt; inactive = no such curve, though single readings can be large; an effect the other way counts as inactive or inconclusive. % is scaled to controls: 0 for no effect and ±100 for the full control effect.

For COc1cccc(-n2c(SCC(=O)Nc3cc(C)ccc3C)nc3c(oc4ccccc43)c2=O)c1 the results were TDP1 block 3.9%, DT40 TDP1 no CPT 13µM* and TDP1 cell CPT inconclusive.
`CCSc1nnc(NC(=O)c2ccc3ccccc3n2)s1` gave ELG1 DNA repair inconclusive, IL-1B inflam inh 8.3, TDP1 block 9.8%, DT40 TDP1 no CPT inconclusive, Giardia killer 7.5 and TDP1 cell CPT 18.4µM*.
For CCOC(=O)N1CCN(CC(=O)Nc2ccc(F)c(F)c2)CC1 the results were ELG1 DNA repair 13.9%, IL-1B inflam inh 17.4, TDP1 block 2.7%, DT40 TDP1 no CPT -50.6%, Giardia killer 3.9 and TDP1 cell CPT 3.7%.
For COc1ccc([N+](=O)[O-])cc1NC(=O)CSc1nc(C)cc(C)n1 the results were ELG1 DNA repair 5.3%, IL-1B inflam inh 27.2, TDP1 block 8.2%, DT40 TDP1 no CPT inconclusive, Giardia killer -13.9 and TDP1 cell CPT 16.4µM*.
`CCOC(=O)[C@]12CCCC=C1N(Cc1ccc(Cl)cc1Cl)C(=O)[C@H](CC(=O)N1CCOCC1)C2` gave IL-1B inflam inh 8.5, DT40 TDP1 no CPT 14.6µM* and TDP1 cell CPT inconclusive.
Screening CCNc1nc(N)nc(Oc2ccc(OCC(=O)OC)nn2)n1 returned TDP1 block 4.7%, DT40 TDP1 no CPT 0.4% and TDP1 cell CPT -0.6%.
For COc1ccc(C2=N[C@H](c3ccccc3)CO2)cc1 the results were TDP1 block 6.1%[234 µM].
CCOC(=O)CNNC(=O)Nc1ccc(Cl)c(Cl)c1 was read as ELG1 DNA repair -9.5%, IL-1B inflam inh -19.6, TDP1 block 1.3%, DT40 TDP1 no CPT -17.1%, Giardia killer -6.6 and TDP1 cell CPT -9.4%.
CCc1ccc(OCC(=O)N/N=C(\C)c2ccc3c(c2)OCCO3)cc1 was read as ELG1 DNA repair -2.2%, IL-1B inflam inh 11.9, TDP1 block 1.1%, DT40 TDP1 no CPT -6.3%, Giardia killer 2.6 and TDP1 cell CPT 2.6%.
O=C(Nc1nccs1)c1cccc(NC(=O)c2ccco2)c1 was read as ELG1 DNA repair 23.1µM*, IL-1B inflam inh -2.9, TDP1 block 1.1%, DT40 TDP1 no CPT inconclusive, Giardia killer -0.4 and TDP1 cell CPT -5.2%.
`COc1ccc(N2CCN(CC(=O)Nc3ccccc3C(=O)NCc3ccccc3)CC2)cc1` gave ELG1 DNA repair 7.08µM*, IL-1B inflam inh 3.1, TDP1 block 8.9%, DT40 TDP1 no CPT 18.4µM*, Giardia killer -24.7 and TDP1 cell CPT 14.6µM*.
For O=C(NCCN1CCN(C(=O)c2cccc(Br)c2)CC1)C(=O)Nc1ccc(Br)cc1 the results were ELG1 DNA repair -11.3%, IL-1B inflam inh -19.3, TDP1 block 6.3%[0.0935 µM], DT40 TDP1 no CPT 25.9µM*, Giardia killer -9.6 and TDP1 cell CPT 13µM*.
For COc1ccccc1CNC(=O)c1ccc(NC(=O)CC2SC(N3CCCC3)=NC2=O)cc1 (centres undefined) the results were ELG1 DNA repair 9.8%, IL-1B inflam inh 5.7, TDP1 block 4.0%, DT40 TDP1 no CPT 3.5%, Giardia killer -0.1 and TDP1 cell CPT -9.3%.
Screening CCCNC(=O)C1(C)CCN(C(=O)c2cc(C)nn2C(C)(C)C)C1 (centres undefined) returned IL-1B inflam inh -12.7, DT40 TDP1 no CPT 1.4% and TDP1 cell CPT 1.6%.
For CCN1C(=O)C(CC(=O)Nc2ccc(OC)cc2)N(CCc2ccc(OC)cc2)C1=S (centres undefined) the results were ELG1 DNA repair inconclusive, IL-1B inflam inh -86.3*, TDP1 block 5.1%, DT40 TDP1 no CPT inconclusive, Giardia killer -8.1 and TDP1 cell CPT inconclusive.
`Cc1ccc(-c2nc(C(=O)NCc3ccc(Cl)cc3)c3n2CCCCC3)cc1` gave TDP1 block 2.6%.
O=C(NCc1cccs1)C1CCCN1C(=O)Nc1ccccc1Cl (centres undefined) was read as ELG1 DNA repair 10.3%, IL-1B inflam inh 1.0, DT40 TDP1 no CPT 23.1µM*, Giardia killer -11.0 and TDP1 cell CPT 5.8%.
For N#CC1=C(Nc2ccccc2)SC=C(c2ccc(Cl)c(Cl)c2)N=C1N1CCOCC1 the results were ELG1 DNA repair -24.4%, IL-1B inflam inh -80.2*, TDP1 block 7.3%, DT40 TDP1 no CPT inconclusive, Giardia killer 12.6 and TDP1 cell CPT 13µM*.
`O=C(CNc1n[nH]c(=O)[nH]c1=O)N/N=C/c1cccnc1` gave ELG1 DNA repair 1.5%, IL-1B inflam inh 4.0, TDP1 block 1.9%, DT40 TDP1 no CPT 0.6%, Giardia killer -3.2 and TDP1 cell CPT -22.7%.
COc1cc(/C=N\Nc2nncn2N)ccc1OC(C)=O was read as ELG1 DNA repair 12.8%, IL-1B inflam inh 3.1, TDP1 block 4.5%, DT40 TDP1 no CPT inconclusive, Giardia killer -20.5 and TDP1 cell CPT -6.6%.
For O=C(CC(=O)c1ccccc1)Nc1ccc(Cl)cc1 the results were ELG1 DNA repair inconclusive, IL-1B inflam inh -77.5*, DT40 TDP1 no CPT inconclusive, Giardia killer 13.1 and TDP1 cell CPT inconclusive.
Screening Cc1ccc(-c2nnn(CC(=O)N(c3ccccc3)C(C(=O)NCC3CCCO3)c3cccs3)n2)o1 (centres undefined) returned ELG1 DNA repair 2.8%, IL-1B inflam inh -2.6, TDP1 block -5.3%, DT40 TDP1 no CPT -28.8%, Giardia killer 6.2 and TDP1 cell CPT 0.8%.
Screening S=C(Nc1ccccc1Cl)N(Cc1ccccc1)Cc1ccccn1 returned ELG1 DNA repair inconclusive, IL-1B inflam inh -51.6*, TDP1 block 5.3%, DT40 TDP1 no CPT inconclusive, Giardia killer -1.3 and TDP1 cell CPT inconclusive.
For COc1ccc(NC(=O)Cn2c(=O)oc3cc(S(=O)(=O)N4CCCC4)ccc32)cc1 the results were ELG1 DNA repair 14.9%, IL-1B inflam inh -8.8, DT40 TDP1 no CPT -20.2%, Giardia killer 11.5 and TDP1 cell CPT -18.2%.
CC(=O)Nc1cccc(C(=O)/C=C/c2ccc(/C=C/C(=O)c3cccc(NC(C)=O)c3)cc2)c1 was read as ELG1 DNA repair inconclusive and TDP1 block 3.0%.
